# In PubChem BioAssay AID687001 (Broad Institute, 2013):
# Measured potencies and affinities stand elsewhere. Values without a mark were called inactive.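 How the source made its calls: active means signal-lowering compounds whose fitted half-maximal concentration is at or below twice the top tested dose in every run; inconclusive means runs disagree, flat 30 to 70% inhibition, or poor curve fit; inactive means the rest.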
# Target: Protein S100-A4 (Homo sapiens) (UniProt P26447)
# Assay: S100A4-myosin IIA binding inhibitor potency, dose response, biochemical, fluorescence polarization, cherry-picked hits (AID 687001);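 further: 0% = DMSO neutral control wells and -100% = TFP positive control wells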
# Details: FP, S100A4/TAMRA-myosin IIA peptide binding; series mostly up to 11 µM; activity change, negative = inhibition: at the top concentration
# Protein S100-A4 (Homo sapiens), sequence (P26447 whole entry, looked up): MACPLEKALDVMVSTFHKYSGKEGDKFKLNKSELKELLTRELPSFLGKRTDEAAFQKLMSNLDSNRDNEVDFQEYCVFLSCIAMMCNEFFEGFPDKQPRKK
row,SMILES,"activity change, negative = inhibition"
1,O=S(=O)(c1ccc(F)cc1)N1C[C@H]2[C@@H](c3ccccc31)[C@H](CO)N2Cc1ccccc1Cl,19.3%
2,O=C(O)CSc1c2c(nc3cc(C(=O)Nc4cccc(C(F)(F)F)c4)ccc13)CCCC2,6.23%
3,Cc1ccc(CCNC(=O)c2cc(-c3ccncc3)nc3ccc(S(=O)(=O)N4CCOCC4)cc23)cc1,2.7%
4,CCC1CN(C(=O)N2CCC(C(=O)NCCc3ccc(OC)c(OC)c3)CC2)c2ccccc2O1 (centres undefined),-1.87%
5,C[C@@H]1CN([C@H](C)CO)C(=O)c2cc(C#Cc3ccccc3)cnc2O[C@@H]1CN(C)C(=O)c1ccccc1F,1.29%
6,O=C(CSc1nc2cc(Cl)ccc2s1)c1ccco1,5.96%
7,CSCCC(NC(=O)c1ccccc1Cl)C(=O)NCC(c1cccs1)N(C)C (centres undefined),-5.64%
8,CCCNC(=O)Nc1ccc2c(c1)OC[C@H](C)N(C(=O)C1CC1)C[C@H](C)[C@@H](OC)CN(C)C2=O,-1.54%
9,COc1ccc(S(=O)(=O)N2CCCCC2)cc1NC(=O)CCOc1cc(C)ccc1C,-3.14%
10,Cc1ccc(S(=O)(=O)Nc2ccc3c(c2)C(=O)N([C@@H](C)CO)C[C@@H](C)[C@@H](CN(C)S(=O)(=O)c2cn(C)cn2)OCCCC[C@@H](C)O3)cc1,5.52%
11,COc1ccc(S(=O)(=O)Nc2cccc3c2O[C@@H](CN(C)S(=O)(=O)c2c(C)noc2C)[C@H](C)CN([C@@H](C)CO)C3=O)cc1,1.14%
12,C[C@@H]1CN([C@H](C)CO)C(=O)CCCn2cc(nn2)CO[C@H]1CN(C)S(C)(=O)=O,-4.05%
13,O=C(CC1C[C@H](C(=O)N2CCCCC2)[C@@]2(CCc3ccccc3)c3[nH]c4ccccc4c3CCN2C1=O)NCCC1=CCCCC1 (some centres undefined),-5.01%
14,COC(=O)c1c(NC(=O)CN(C)CC(=O)Nc2ccc(C)cc2)sc2c1CCC(C)C2 (centres undefined),2.13%
15,CC(OC(=O)/C=C/c1cccs1)C(=O)NC1CCCCC1C (centres undefined),-1.61%
16,COc1cc(/C=C2\SC(=S)N(NC(=O)c3ccccc3OC)C2=O)ccc1O,36%
17,O=C(NCc1ccccc1)c1cc(C2CCCCN2S(=O)(=O)c2ccccc2)on1 (centres undefined),-4.47%
18,Cc1ccc(CNc2cnccn2)s1,1.38%
19,CC(C)C#Cc1ccc2c(c1)O[C@@H](CN(C)C(=O)NC(C)C)[C@H](C)CN([C@H](C)CO)S2(=O)=O,0.298%
20,O=C(C[C@H]1CC[C@@H]2[C@H](COC[C@@H](O)CN2C(=O)Cc2ccccc2)O1)NC1CCCC1,17.1% [at 10 µM]
21,CCN1CCN(c2ccc(N3CCN(S(=O)(=O)c4ccc(C)c([N+](=O)[O-])c4)CC3)nn2)CC1,-5.16%
22,CCNC(=O)C[C@@H]1CC[C@@H](NS(=O)(=O)c2ccc(F)cc2)[C@H](CO)O1,-4.28%
23,O=C(CSc1ncnc2c1nnn2Cc1ccc(F)cc1)NCC1CCCO1 (centres undefined),-8.11%
24,C[C@@H]1CCCCO[C@@H](CN(C)S(=O)(=O)c2cn(C)cn2)[C@H](C)CN([C@@H](C)CO)C(=O)c2cc(NC(=O)C3CCCCC3)ccc2O1,0.768%
